Experimental data taken from article PMC7826789 (International Journal of Molecular Sciences, 2021).

What was measured:
Conditions in all cases: Compound Concentration (nM):1000
NEK3 = test system: NEK3
NEK4 = test system: NEK4
NEK5 = test system: NEK5
NEK6 = test system: NEK6
NEK7 = test system: NEK7
NEK9 = test system: NEK9
NIK = test system: T1, NIK
T1 construct: gene MAP3K14

NIM1 = test system: T2, NIM1
T2 construct: gene MGC42105

NLK = test system: NLK
OSR1 = test system: T3, OSR1
T3 construct: gene OXSR1
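Note: KINOMEscan scanMAX binding as percent activity remaining versus control; lower means stronger binding.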

## Cl.O=C(O[C@H]1CN[C@H](C#Cc2cc3ncnc(Nc4ccc5c(cnn5Cc5ccccc5)c4)c3s2)C1)N1CCOCC1 [GSK200398A]
NEK3
  Percent Control: 94%
NEK4
  Percent Control: 100%
NEK5
  Percent Control: 100%
NEK6
  Percent Control: 100%
NEK7
  Percent Control: 98%
NEK9
  Percent Control: 95%
NIK
  Percent Control: 100%
NIM1
  Percent Control: 89%
NLK
  Percent Control: 93%
OSR1
  Percent Control: 100%

## Cc1cc(O)cc(C)c1/C=C/c1cncc(C(N)=O)c1 [GW435821X]
NEK3
  Percent Control: 89%
NEK4
  Percent Control: 86%
NEK5
  Percent Control: 100%
NEK6
  Percent Control: 100%
NEK7
  Percent Control: 100%
NEK9
  Percent Control: 100%
NIK
  Percent Control: 100%
NIM1
  Percent Control: 100%
NLK
  Percent Control: 92%
OSR1
  Percent Control: 100%

## Cl.O=C(Nc1ccc(Oc2ccc3[nH]c(NC(=O)c4ccco4)nc3c2)cc1)Nc1cc(C(F)(F)F)ccc1F [GW683134A]
NEK3
  Percent Control: 97%
NEK4
  Percent Control: 81%
NEK5
  Percent Control: 96%
NEK6
  Percent Control: 100%
NEK7
  Percent Control: 100%
NEK9
  Percent Control: 10%
NIK
  Percent Control: 100%
NIM1
  Percent Control: 97%
NLK
  Percent Control: 87%
OSR1
  Percent Control: 100%

## NS(=O)(=O)c1ccc(Nc2ncc(-c3ccccc3)o2)cc1 [GW572399X]
NEK3
  Percent Control: 84%
NEK4
  Percent Control: 100%
NEK5
  Percent Control: 100%
NEK6
  Percent Control: 100%
NEK7
  Percent Control: 78%
NEK9
  Percent Control: 100%
NIK
  Percent Control: 91%
NIM1
  Percent Control: 96%
NLK
  Percent Control: 100%
OSR1
  Percent Control: 100%

## Cl.O=C(Nc1ccc(Oc2ccc3[nH]c(NC(=O)c4ccccc4)nc3c2)cc1)Nc1cc(C(F)(F)F)ccc1F [GW709042A]
NEK3
  Percent Control: 98%
NEK4
  Percent Control: 83%
NEK5
  Percent Control: 95%
NEK6
  Percent Control: 92%
NEK7
  Percent Control: 100%
NEK9
  Percent Control: 20%
NIK
  Percent Control: 100%
NIM1
  Percent Control: 88%
NLK
  Percent Control: 95%
OSR1
  Percent Control: 100%

## COc1cc2ncnc(Nc3ccc4c(cnn4Cc4ccccc4)c3)c2cc1OC.Cl [GW282449A]
NEK3
  Percent Control: 100%
NEK4
  Percent Control: 100%
NEK5
  Percent Control: 100%
NEK6
  Percent Control: 100%
NEK7
  Percent Control: 96%
NEK9
  Percent Control: 100%
NIK
  Percent Control: 100%
NIM1
  Percent Control: 100%
NLK
  Percent Control: 100%
OSR1
  Percent Control: 100%

## COc1cccc(-n2ncc3c(N/N=C/c4ccncc4)ncnc32)c1 [GW784752X]
NEK3
  Percent Control: 86%
NEK4
  Percent Control: 100%
NEK5
  Percent Control: 100%
NEK6
  Percent Control: 100%
NEK7
  Percent Control: 92%
NEK9
  Percent Control: 90%
NIK
  Percent Control: 100%
NIM1
  Percent Control: 86%
NLK
  Percent Control: 91%
OSR1
  Percent Control: 99%

## CN1CCN(C(=O)c2ccc(NC(=O)Nc3ccc(N(C)c4ccnc(Nc5ccc(CS(C)(=O)=O)cc5)n4)cc3)cc2)CC1.Cl [GW830263A]
NEK3
  Percent Control: 66%
NEK4
  Percent Control: 85%
NEK5
  Percent Control: 82%
NEK6
  Percent Control: 100%
NEK7
  Percent Control: 93%
NEK9
  Percent Control: 62%
NIK
  Percent Control: 100%
NIM1
  Percent Control: 99%
NLK
  Percent Control: 80%
OSR1
  Percent Control: 98%

## CCn1c(-c2nonc2N)nc2c(C#CC(C)(C)O)nc(OCCNC)cc21.Cl [GSK949675]
NEK3
  Percent Control: 100%
NEK4
  Percent Control: 100%
NEK5
  Percent Control: 100%
NEK6
  Percent Control: 95%
NEK7
  Percent Control: 100%
NEK9
  Percent Control: 100%
NIK
  Percent Control: 1.5%
NIM1
  Percent Control: 100%
NLK
  Percent Control: 100%
OSR1
  Percent Control: 100%

## CN(C)CCNC(=O)Nc1ccc(N(C)c2ccnc(Nc3ccc(CS(C)(=O)=O)cc3)n2)cc1.Cl [GW830900A]
NEK3
  Percent Control: 63%
NEK4
  Percent Control: 100%
NEK5
  Percent Control: 91%
NEK6
  Percent Control: 96%
NEK7
  Percent Control: 93%
NEK9
  Percent Control: 96%
NIK
  Percent Control: 88%
NIM1
  Percent Control: 88%
NLK
  Percent Control: 82%
OSR1
  Percent Control: 100%

## Cl.c1ccc(Cc2nc3ccc(Nc4ncnc5ccccc45)cc3[nH]2)cc1 [GR269666A]
NEK3
  Percent Control: 100%
NEK4
  Percent Control: 100%
NEK5
  Percent Control: 100%
NEK6
  Percent Control: 100%
NEK7
  Percent Control: 100%
NEK9
  Percent Control: 100%
NIK
  Percent Control: 100%
NIM1
  Percent Control: 94%
NLK
  Percent Control: 100%
OSR1
  Percent Control: 100%

## CN(C)c1cc2c(Nc3ccc4c(cnn4Cc4ccccc4)c3)ncnc2cn1 [GW282974X]
NEK3
  Percent Control: 77%
NEK4
  Percent Control: 99%
NEK5
  Percent Control: 48%
NEK6
  Percent Control: 27%
NEK7
  Percent Control: 78%
NEK9
  Percent Control: 88%
NIK
  Percent Control: 86%
NIM1
  Percent Control: 74%
NLK
  Percent Control: 90%
OSR1
  Percent Control: 100%

## CCS(=O)(=O)c1ccc(OC)c(Nc2ncc(-c3cccc(OC)c3)o2)c1 [GW580509X]
NEK3
  Percent Control: 100%
NEK4
  Percent Control: 100%
NEK5
  Percent Control: 100%
NEK6
  Percent Control: 100%
NEK7
  Percent Control: 100%
NEK9
  Percent Control: 100%
NIK
  Percent Control: 92%
NIM1
  Percent Control: 100%
NLK
  Percent Control: 100%
OSR1
  Percent Control: 100%

## C[C@@H](Oc1cc(-n2cnc3ccc(OC4CCN(C)CC4)cc32)sc1C(N)=O)c1ccccc1Cl [GSK579289A]
NEK3
  Percent Control: 92%
NEK4
  Percent Control: 79%
NEK5
  Percent Control: 63%
NEK6
  Percent Control: 100%
NEK7
  Percent Control: 69%
NEK9
  Percent Control: 19%
NIK
  Percent Control: 82%
NIM1
  Percent Control: 51%
NLK
  Percent Control: 100%
OSR1
  Percent Control: 100%

## COc1ccc2cc(-c3c(-c4ccncc4)nc(-c4ccc(S(C)(=O)=O)cc4C)n3C)ccc2c1 [SB-633825]
NEK3
  Percent Control: 65%
NEK4
  Percent Control: 75%
NEK5
  Percent Control: 35%
NEK6
  Percent Control: 91%
NEK7
  Percent Control: 65%
NEK9
  Percent Control: 57%
NIK
  Percent Control: 53%
NIM1
  Percent Control: 63%
NLK
  Percent Control: 81%
OSR1
  Percent Control: 70%

## COc1cccc(-c2c[nH]c3c(N/N=C/c4ccncc4)ncnc23)c1 [GW814408X]
NEK3
  Percent Control: 69%
NEK4
  Percent Control: 100%
NEK5
  Percent Control: 82%
NEK6
  Percent Control: 100%
NEK7
  Percent Control: 100%
NEK9
  Percent Control: 100%
NIK
  Percent Control: 68%
NIM1
  Percent Control: 92%
NLK
  Percent Control: 97%
OSR1
  Percent Control: 100%

## O=C(Nc1n[nH]c2nc(-c3ccc(O)cc3)c(Br)cc12)C1CC1 [SB-725317]
NEK3
  Percent Control: 100%
NEK4
  Percent Control: 88%
NEK5
  Percent Control: 100%
NEK6
  Percent Control: 100%
NEK7
  Percent Control: 86%
NEK9
  Percent Control: 98%
NIK
  Percent Control: 100%
NIM1
  Percent Control: 84%
NLK
  Percent Control: 54%
OSR1
  Percent Control: 100%

## Nc1ncnc2occ(-c3ccc(NC(=O)Nc4cc(C(F)(F)F)ccc4F)cc3)c12 [GW770249X]
NEK3
  Percent Control: 98%
NEK4
  Percent Control: 71%
NEK5
  Percent Control: 82%
NEK6
  Percent Control: 100%
NEK7
  Percent Control: 100%
NEK9
  Percent Control: 38%
NIK
  Percent Control: 100%
NIM1
  Percent Control: 100%
NLK
  Percent Control: 100%
OSR1
  Percent Control: 100%

## CC1=C(C(=O)Nc2ccc3[nH]ncc3c2)C(c2ccc(Cl)c(Cl)c2)CC(=O)N1 (centres unmarked) [GSK299115A]
NEK3
  Percent Control: 80%
NEK4
  Percent Control: 89%
NEK5
  Percent Control: 58%
NEK6
  Percent Control: 95%
NEK7
  Percent Control: 87%
NEK9
  Percent Control: 68%
NIK
  Percent Control: 76%
NIM1
  Percent Control: 79%
NLK
  Percent Control: 78%
OSR1
  Percent Control: 73%

## CC1=C(C(=O)Nc2ccc3[nH]ncc3c2)C(c2ccc3ccccc3c2)CC(=O)N1 (centres unmarked) [GSK270822A]
NEK3
  Percent Control: 70%
NEK4
  Percent Control: 84%
NEK5
  Percent Control: 100%
NEK6
  Percent Control: 100%
NEK7
  Percent Control: 77%
NEK9
  Percent Control: 70%
NIK
  Percent Control: 82%
NIM1
  Percent Control: 77%
NLK
  Percent Control: 98%
OSR1
  Percent Control: 74%
